JMJD2A Tudor: blocks the human JMJD2A Tudor domain; AlphaScreen JMJD2A-Tudor / H3K4me3 peptide binding; AID 504339; Potency, µM (highest dose often 114 µM), for the others: top-dose activity change, negative = inhibition, actives largely listed as inhibitors; 390,000 compounds, 4.4% hits; also: potency is read from the fitted curve at half-maximal effect; % is scaled to controls: 0 for no effect and ±100 for the full control effect; nearly all actives have a fitted effect of over 50% in size
HP1b binding inh: HP1-beta chromodomain-methylated histone interaction inhibition; P83916; 390,000 compounds, 0.56% hits; AlphaScreen HP1-beta / biotin-H3K9me3 peptide binding; Potency, µM (top dose mostly 114 µM), for the others: at the top dose activity change, negative = inhibition, hits mostly inhibitors; also: potency is read from the fitted curve at half-maximal effect; nearly all actives have a fitted effect of over 70% in size
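AlphaScreen: HP1-beta (50 nM) preformed 30 min with biotin-H3(1-18)K9me3 peptide (50 nM) in PBS pH 7.4, 0.01% Tween-20. Compound added for 30 min at RT, then streptavidin donor/nickel chelate acceptor beads (10 ug/mL) for 30 min.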
BAZ2B block: blocks human BAZ2B | Q9UIF8 | AlphaScreen BAZ2B-H3K14Ac peptide displacement | Potency, µM (top dose mostly 114 µM), inactives show at the highest dose activity change, negative = inhibition, usual class: inhibitors | 360,000 compounds, 4.4% hits; also: potency is read from the fitted curve at half-maximal effect; % is scaled to controls: 0 for no effect and ±100 for the full control effect; nearly all actives have a fitted effect of over 60% in size
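BAZ2B 50 nM plus b-H3(5-23)K14Ac 50 nM, PBS pH 7.4/0.01% Tween-20, 30 min RT; compound added (max 110 uM), 30 min RT; streptavidin donor/Ni-chelate acceptor beads 10 ug/mL final, 20 min dark; AlphaScreen read.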
G9a block: blocks human histone lysine methyltransferase G9a; Q96KQ7; G9a H3K9 monomethylation, AlphaScreen, 2 h; Potency, µM (top dose mostly 102 µM), for inactives: at the top dose activity, negative = inhibition, actives largely listed as inhibitors; 350,000 compounds, 8.8% hits; AID 504332; also: potency is read from the fitted curve at half-maximal effect; % is scaled to controls: 0 for no effect and ±100 for the full control effect; nearly all actives have a fitted effect of over 75% in size
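Enzyme 20 nM + cpd, 15 min RT; add b-H3K9 pep 500 nM / SAM 20 uM; 2 h RT; anti-H3K9me1 Ab 0.5 ug/mL + SA donor / anti-rabbit acceptor beads 20 ug/mL each, 10 min; AlphaScreen read.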
Six1-Eya2 blk: Six1/Eya2 interaction inhibition | AID 651725 | AlphaScreen GST-Six1/His-Eya2 binding, biochemical; active compounds read low | 360,000 compounds, 0.56% hits | activity change, % (no concentration beside the values); in the data active = activity change below about -65%; inconclusive = mostly about -30% to -63%; also: % is scaled to controls: 0 for no effect and ±100 for the full control effect
Target sequence (O00167 whole entry, looked up): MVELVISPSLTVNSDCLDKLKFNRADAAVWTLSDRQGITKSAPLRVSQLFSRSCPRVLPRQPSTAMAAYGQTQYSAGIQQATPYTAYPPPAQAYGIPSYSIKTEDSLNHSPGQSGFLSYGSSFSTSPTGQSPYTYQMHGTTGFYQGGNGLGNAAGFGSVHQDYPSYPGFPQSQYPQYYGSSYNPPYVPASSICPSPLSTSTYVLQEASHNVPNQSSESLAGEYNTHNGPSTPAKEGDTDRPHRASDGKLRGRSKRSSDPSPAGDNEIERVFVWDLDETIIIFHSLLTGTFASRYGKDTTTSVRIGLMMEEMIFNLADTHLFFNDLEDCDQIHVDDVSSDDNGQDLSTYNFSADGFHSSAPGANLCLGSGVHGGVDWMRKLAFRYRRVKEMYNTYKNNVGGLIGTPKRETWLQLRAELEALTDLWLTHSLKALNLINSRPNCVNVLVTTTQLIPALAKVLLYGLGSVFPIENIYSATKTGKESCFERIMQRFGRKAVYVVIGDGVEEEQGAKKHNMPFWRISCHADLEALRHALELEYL
Target sequence (Q15475 whole entry, looked up): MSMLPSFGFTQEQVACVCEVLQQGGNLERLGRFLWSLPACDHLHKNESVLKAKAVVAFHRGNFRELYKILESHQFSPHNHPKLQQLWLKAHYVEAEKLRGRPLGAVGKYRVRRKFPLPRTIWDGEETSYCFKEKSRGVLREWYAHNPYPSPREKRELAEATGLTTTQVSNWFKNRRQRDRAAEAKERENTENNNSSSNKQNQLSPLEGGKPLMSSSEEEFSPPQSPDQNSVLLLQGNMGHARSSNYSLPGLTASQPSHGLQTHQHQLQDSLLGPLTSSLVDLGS
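Compounds are tested against tagged Six1 and Eya2 proteins bridged by glutathione donor and nickel acceptor beads; after a one-hour incubation at 37 °C without light, AlphaScreen emission is recorded.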
CtBP-E1A inh: CtBP/E1A binding inhibition; AlphaScreen GST-E1A/His-CtBP binding, 1536-well; active compounds read low; activity change, % (concentration not given with the values); 340,000 compounds, 0.49% hits; in the data active = activity change below about -65%; inconclusive = mostly about -30% to -63%; also: % is scaled to controls: 0 for no effect and ±100 for the full control effect
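AlphaScreen with 125 nM GST-E1A and 125 nM His-CtBP (5X stocks) in Tris pH 8.0, 300 mM NaCl, BSA, Tween 20, TCEP. Compounds preincubated 2 h at 37 deg C, then glutathione donor/nickel acceptor beads added for 1 h at 37 deg C in dark.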
Active calls of the source: *; ! = not confirmed by another sample; [ ] = another dose, or the depositor's remark. Sampled rows, rich in hits. Any-hit rate of the full collection: about 10%. Unless noted, calls follow the shape of the dose curve; as a rule, active = well fitted inhibition curve with a large enough effect; inconclusive = small, poorly fitted or top-dose-only effect; inactive = no such curve, though single readings can be large or run the other way.

Screening CC(=O)c1nc2ccccc2n1S(=O)(=O)c1ccc(Cl)cc1 returned JMJD2A Tudor -24%, HP1b binding inh 28%, BAZ2B block 56µM*, G9a block -119%, Six1-Eya2 blk 6 and CtBP-E1A inh -2.
For COc1nccnc1NS(=O)(=O)c1ccc(NC(=S)NC(=O)c2cccc(F)c2)cc1 the results were JMJD2A Tudor inconclusive, HP1b binding inh -29%, BAZ2B block inconclusive, G9a block inconclusive, Six1-Eya2 blk -7 and CtBP-E1A inh -6.
`O=C1/C(=N\S(=O)(=O)c2cccs2)C([n+]2ccccc2)=C([O-])c2ccccc21` gave JMJD2A Tudor -3%, HP1b binding inh 28%, BAZ2B block inconclusive, G9a block 1%[59 µM] and Six1-Eya2 blk 6.
Screening O=C(/C=C/c1ccc(O)c(O)c1)O[C@@H]1C[C@](O)(C(=O)O)C[C@@H](O)[C@H]1O returned JMJD2A Tudor 18µM*!, HP1b binding inh 33%, BAZ2B block -3%, G9a block 13µM*!, Six1-Eya2 blk 6 and CtBP-E1A inh -13.
`CCOC(=O)C1(C)CCCN(C(=O)c2snnc2C)C1` (centres undefined) gave Six1-Eya2 blk -2 and CtBP-E1A inh -2.
O=C(Nc1ccccc1C(=O)NCCCn1ccnc1)c1ccccc1 was read as JMJD2A Tudor -23%, HP1b binding inh 44%, BAZ2B block -5%, G9a block -16%, Six1-Eya2 blk -2 and CtBP-E1A inh 0.
COC(=O)C1=COC(C)C2CN3CCc4c([nH]c5cc(OC)c(OC)cc45)C3CC12 (centres undefined) was read as JMJD2A Tudor 25µM*, HP1b binding inh inconclusive, BAZ2B block 50µM*, G9a block -32%[12.7 µM], Six1-Eya2 blk inconclusive and CtBP-E1A inh inconclusive.
`COc1ccc(C(=O)N2CCC3(CCN(CC(C)C)CC3)CC2)cc1` gave G9a block -25%[12.7 µM].
Cc1ccc(NC(=O)Cn2nc(C(=O)O)c3ccccc3c2=O)cc1S(=O)(=O)N1CCOCC1 was read as JMJD2A Tudor -5%, HP1b binding inh 27%, BAZ2B block -3%, G9a block -6%[12.7 µM] and Six1-Eya2 blk -22.
Screening CC(=O)CCc1oc2ccc(C)cc2c1-c1ccccc1 returned JMJD2A Tudor 92%, HP1b binding inh 24%, BAZ2B block -23%, G9a block 326%, Six1-Eya2 blk 22 and CtBP-E1A inh 26.
For Cc1nnc(OC(C)C)c2nn(-c3ccccc3F)c(C)c12 the results were JMJD2A Tudor -3%, HP1b binding inh 8%, BAZ2B block -1%, G9a block -16%, Six1-Eya2 blk 4 and CtBP-E1A inh -1.
Screening Cc1ccc(CNC(=O)N2CCC(CN3CCC(C)CC3)CC2)cc1 returned JMJD2A Tudor -16%, HP1b binding inh 0%, BAZ2B block -3% and G9a block -3%[59 µM].
Screening CC(C)n1c(=S)[nH]c2ccccc2c1=O returned JMJD2A Tudor -7%, HP1b binding inh -11%, BAZ2B block 20%, G9a block -28%[12.7 µM], Six1-Eya2 blk 1 and CtBP-E1A inh -1.
For O=C(Nc1ccc(NC(=S)NC(=O)c2cccs2)cc1)c1ccco1 the results were JMJD2A Tudor -23%, HP1b binding inh 18%, BAZ2B block -31%, G9a block 50µM*, Six1-Eya2 blk -12 and CtBP-E1A inh -4.
Screening CN1CCN(NC(=O)CC(C)(C)C)CC1 returned JMJD2A Tudor -18%, HP1b binding inh 30%, BAZ2B block 0%, G9a block 0%, Six1-Eya2 blk 4 and CtBP-E1A inh 3.
For CCOc1cc(/C=C2/C(=N)N3C(=NC2=O)SN=C3S(C)(=O)=O)ccc1OC(=O)c1ccco1 the results were JMJD2A Tudor inconclusive, HP1b binding inh 5%, BAZ2B block 50µM*, G9a block 6%[0.0925 µM], Six1-Eya2 blk 2 and CtBP-E1A inh inconclusive.
`Cc1ccccc1OCC(=O)Nc1nnc(S(=O)(=O)N2CCCCCC2)s1` gave JMJD2A Tudor -30%, HP1b binding inh -11%, BAZ2B block -29% and G9a block -41%[59 µM].
O=c1oc(-c2ccccc2)nc2sc3c(c12)CCC3 was read as JMJD2A Tudor -27%, HP1b binding inh 4%, BAZ2B block 50µM*, G9a block -17% and Six1-Eya2 blk -4.
For CNC(=O)c1[nH]cnc1C(=O)Nc1cccc(OC)c1 the results were JMJD2A Tudor -26%, HP1b binding inh 16%, BAZ2B block 50µM*, G9a block inconclusive, Six1-Eya2 blk 0 and CtBP-E1A inh 0.
For OC(COc1ccc(CN2CCCCO2)cc1)CN1CCCCC1 (centres undefined) the results were JMJD2A Tudor -4%, HP1b binding inh 26%, BAZ2B block -1%, G9a block 11%[0.501 µM], Six1-Eya2 blk 21 and CtBP-E1A inh 0.
For Cn1c(SCc2ccc(C#N)cc2)nnc1-c1ccccc1 the results were JMJD2A Tudor -6%, HP1b binding inh 27%, BAZ2B block -8%, G9a block inconclusive, Six1-Eya2 blk -2 and CtBP-E1A inh 4.
For CN(C)CCCN(C(=O)COc1ccc(Cl)cc1)c1nc2cc3c(cc2s1)OCO3 the results were JMJD2A Tudor inconclusive, HP1b binding inh -9%, BAZ2B block inconclusive, G9a block 71µM*, Six1-Eya2 blk -17 and CtBP-E1A inh -23.
`Cc1cccc(N/N=C2/COC(C)(C)CC2=O)c1` gave JMJD2A Tudor -27%, HP1b binding inh 9%, BAZ2B block inconclusive, G9a block 79µM* and Six1-Eya2 blk -17.
`COc1ccc(N2CCN(C(=O)CN(C)S(=O)(=O)c3cccs3)CC2)cc1` gave JMJD2A Tudor -12%, HP1b binding inh 13%, BAZ2B block -5%, G9a block 50µM*!, Six1-Eya2 blk -5 and CtBP-E1A inh -27.
For O=C(NC(=S)NCCC1=CCCCC1)c1ccccc1Br the results were JMJD2A Tudor -6%, HP1b binding inh 20%, BAZ2B block 50µM*, Six1-Eya2 blk -1 and CtBP-E1A inh 7.
Screening CN=C(N)NCCC[C@H](N)C(=O)O returned JMJD2A Tudor -16%, HP1b binding inh 33%, BAZ2B block -10%, G9a block inconclusive, Six1-Eya2 blk 3 and CtBP-E1A inh -20.

Assay outcomes as filed in PubChem.
